Measured values as given in PubChem BioAssay (NCATS).
Several values for one entry are separate records, joined by “and”; a condition that tells them apart may be missing. Equal values may be shown once. Records with an inconclusive call do not appear. Activity calls are given as the source filed them. The call rests on the fitted dose curve; in most records, active means well fitted curve in the direction sought with a large enough effect; inconclusive means small, poorly fitted or top-dose-only effect, or another doubt; inactive means no such curve, though single readings can be large; an effect the other way counts as inactive or inconclusive.

Experiments:
[1] = qHTS of pediatric cancer cell lines to identify multiple opportunities for drug repurposing: Confirmatory screen for Rh41 cells (AID 1347123);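 further: 48 h compound exposure; nearly all actives have a fitted effect of over 60% in size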
Summary of the method: (§1)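 Viability after 48 h compound treatment at 37C, 500-1,000 cells/well, read as ATP luminescence with CellTiter-Glo. Primary screens used 11-point (MIPE, 0.78 nM-46 µM) or 8-point (NPC, 0.59 nM-46 µM) final concentrations; follow-up screens used 11-point dilutions.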

[2] = qHTS of pediatric cancer cell lines to identify multiple opportunities for drug repurposing: Confirmatory screen for RD cells (AID 1347124);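 further: cells exposed to compound for 48 h before viability readout; nearly all actives have a fitted effect of over 65% in size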
Summary of the method: as §1

[3] = qHTS of pediatric cancer cell lines to identify multiple opportunities for drug repurposing: Confirmatory screen for Rh30 cells (AID 1347126); further: nearly all actives have a fitted effect of over 55% in size
Summary of the method: as §1

[4] = qHTS of pediatric cancer cell lines to identify multiple opportunities for drug repurposing: Confirmatory screen for OHS-50 cells (AID 1347128);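 further: compound exposure lasted 48 h at 37 degrees C; nearly all actives have a fitted effect of over 55% in size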
Summary of the method: as §1

[5] = qHTS of pediatric cancer cell lines to identify multiple opportunities for drug repurposing: Confirmatory screen for SK-N-SH cells (AID 1347129);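 further: cells exposed to compound for 48 h before viability read; nearly all actives have a fitted effect of over 60% in size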
Summary of the method: as §1

[6] = qHTS of pediatric cancer cell lines to identify multiple opportunities for drug repurposing: Confirmatory screen for Rh18 cells (AID 1347125); further: nearly all actives have a fitted effect of over 55% in size
Summary of the method: as §1

[7] = biological target: N-terminal Xaa-Pro-Lys N-methyltransferase 1 (Homo sapiens) (UniProt Q9BV86); test: qHTS Assay for Inhibitors of N-terminal methyltransferase 1 (NTMT1): LOPAC validation of the NTMT1 SAHH-coupled ThioGlo3 Assay (AID 1347143);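 further: SAH from peptide methylation measured as thiol fluorescence via SAHH coupling and ThioGlo3; nearly all actives have a fitted effect of over 70% in size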
Summary of the method: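 Recombinant human NTMT1 (125nM) was pre-incubated 1 min at room temperature with compounds over a concentration range, then a mix of 100uM SAM, 10uM SAHH and 15uM ThioGlo3 (concentrations in added reagent) was added. ThioGlo3 fluorescence (ex 340/em 450nm) after 30 min was normalized to the initial reading.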

Furin (Homo sapiens) = Furin (Homo sapiens) (UniProt P09958); test: Furin counterscreen qHTS for Zika virus inhibitors (AID 1347149); further: nearly all actives have a fitted effect of over 70% in size
Summary of the method: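 Fluorogenic cleavage of BOC-RVRR-AMC (2 microM final, Km ~15 µM) was monitored (ex 340, em 450 nm) at 37C after 15 min RT preincubation of 5 nM furin with compounds in HEPES pH 7.0 buffer with CaCl2 and Triton X-100. Percent inhibition was fitted to a 4-parameter Hill curve.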

[8] = test system: Zika virus NS2B-NS3 protease (unlinked); test: Optimization of GU AMC qHTS for Zika virus inhibitors: Unlinked NS2B-NS3 protease assay (AID 1347151); further: nearly all actives have a fitted effect of over 80% in size
Summary of the method: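 Percent inhibition is derived from the 15-min change in AMC fluorescence, normalized against no-inhibitor and no-enzyme controls, then fitted to a 4-parameter Hill curve. Aprotinin was the intraplate control.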

[9] = test system: Zika virus NS2B-NS3 protease (linked construct); test: Confirmatory screen NINDS AMC qHTS for Zika virus inhibitors (AID 1347152); further: nearly all actives have a fitted effect of over 70% in size
Summary of the method: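 In this dose-response qHTS, AMC release from 10 microM Bz-Nle-KRR-AMC by 1 nM linked protease is measured over 15 minutes (about 20% conversion) at pH 8.0. Percent inhibition is fitted to a 4-parameter Hill curve.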

Measured: Potency
Potency means the concentration at half of the fitted maximal effect.

Sequence of Furin (Homo sapiens) (P09958 whole entry, looked up): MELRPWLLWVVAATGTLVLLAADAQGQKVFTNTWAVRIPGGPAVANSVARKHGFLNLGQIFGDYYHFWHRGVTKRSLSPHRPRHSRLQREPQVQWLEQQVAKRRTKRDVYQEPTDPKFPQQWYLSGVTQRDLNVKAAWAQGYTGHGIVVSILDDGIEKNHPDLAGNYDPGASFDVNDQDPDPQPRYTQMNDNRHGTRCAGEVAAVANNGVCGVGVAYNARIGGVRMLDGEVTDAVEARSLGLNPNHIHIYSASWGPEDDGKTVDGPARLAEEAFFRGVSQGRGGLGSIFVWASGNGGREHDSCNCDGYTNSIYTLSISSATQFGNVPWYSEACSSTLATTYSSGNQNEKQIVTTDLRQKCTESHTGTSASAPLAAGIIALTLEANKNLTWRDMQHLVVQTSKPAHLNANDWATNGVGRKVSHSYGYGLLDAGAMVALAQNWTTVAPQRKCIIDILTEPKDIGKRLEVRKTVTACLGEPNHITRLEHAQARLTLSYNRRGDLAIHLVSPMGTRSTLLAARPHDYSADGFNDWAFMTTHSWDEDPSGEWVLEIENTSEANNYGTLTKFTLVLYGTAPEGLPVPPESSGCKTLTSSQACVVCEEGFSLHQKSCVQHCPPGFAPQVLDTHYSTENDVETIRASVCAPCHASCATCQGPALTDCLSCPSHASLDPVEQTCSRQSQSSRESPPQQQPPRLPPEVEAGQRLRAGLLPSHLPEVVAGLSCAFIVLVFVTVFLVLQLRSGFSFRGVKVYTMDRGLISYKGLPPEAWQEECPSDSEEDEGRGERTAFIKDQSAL
Sequence of N-terminal Xaa-Pro-Lys N-methyltransferase 1 (Homo sapiens) (Q9BV86 whole entry, looked up): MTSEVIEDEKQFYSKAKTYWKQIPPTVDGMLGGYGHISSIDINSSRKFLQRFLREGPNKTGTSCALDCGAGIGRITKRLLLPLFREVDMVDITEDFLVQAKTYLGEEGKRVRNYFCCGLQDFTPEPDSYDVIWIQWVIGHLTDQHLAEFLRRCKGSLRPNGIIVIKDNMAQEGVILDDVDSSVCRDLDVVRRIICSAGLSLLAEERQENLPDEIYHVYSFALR

CNNCc1ccc(C(=O)NC(C)C)cc1
inactive: [1] | [2] | [3] | [4] | [5]

C[C@@H]1C[C@H]2[C@@H]3CCC4=CC(=O)C=C[C@]4(C)[C@@]3(Cl)[C@@H](O)C[C@]2(C)[C@@]1(OC(=O)c1ccco1)C(=O)CCl
active: [1] 1.04 µM | [6] 20.8 µM | [4] 11.7 µM | [5] 14.8 µM

COc1nc(N)nc2c1ncn2[C@@H]1O[C@H](CO)[C@@H](O)[C@@H]1O
active: [1] 16.5 µM
inactive: [2] | [4] | [5]

COC(=O)Nc1nc2ccc(S(=O)c3ccccc3)cc2[nH]1 (stereo not drawn)
inactive: [6] | [3]
active: [1] 1.04 µM | [2] 2.61 µM | [4] 2.33 µM | [5] 2.96 µM

Nc1nc(N)c2nc(CNc3ccc(C(=O)NC(CCC(=O)O)C(=O)O)cc3)cnc2n1 (stereo not drawn)
inactive: [1] | [6] | [3] | [5]
active: [4] 0.369 µM | [7] 56.2 µM | Furin (Homo sapiens) 19.1 µM | [8] 26.7 µM | [9] 27.1 µM

Cn1nnc2c(C(N)=O)ncn2c1=O
inactive: [1] | [2] | [6] | [3] | [4] | [5]

Nc1nc(=S)c2[nH]cnc2[nH]1
inactive: Furin (Homo sapiens) | [8]
active: [1] 14.7 µM and 13.1 µM | [6] 13.1 µM | [4] 928 nM and 414 nM | [5] 4.18 µM and 3.72 µM

Oc1c(Cl)cc(Cl)c2cccnc12
active: [1] 14.7 µM | [2] 13.1 µM | [3] 18.5 µM | [5] 20.9 µM

CN(C)c1ccc(C(=C2C=CC(=[N+](C)C)C=C2)c2ccc(N(C)C)cc2)cc1
active: [1] 0.522 µM | [2] 0.928 µM | [6] 1.47 µM | [3] 1.17 µM | [4] 3.69 µM | [5] 1.32 µM

CC(=O)[C@H]1CC[C@H]2[C@@H]3CCC4=CC(=O)CC[C@]4(C)[C@H]3CC[C@]12C
active: [1] 18.5 µM | [6] 23.3 µM | [4] 26.1 µM
inactive: [8]

CC(C(=O)O)c1ccc2c(c1)CC(=O)c1ccccc1S2 (stereo not drawn)
inactive: [1] | [2] | [6] | [3] | [4] | [5]

CC(C)(C)C(=O)OCOP(=O)(COCCn1cnc2c(N)ncnc21)OCOC(=O)C(C)(C)C
active: [1] 20.8 µM | [4] 16.5 µM
inactive: [2] | [6] | [5]

COc1ccc(C(=O)CC(=O)c2ccc(C(C)(C)C)cc2)cc1
inactive: [1] | [2] | [6] | [3] | [4] | [5]

CS(=O)(=O)c1ccc([C@@H](O)[C@@H](CO)NC(=O)C(Cl)Cl)cc1
inactive: [1] | [2] | [6] | [3] | [4] | [5]

NC(=O)c1cccnc1
inactive: [1] | [2] | [3] | [4] | [5]

O=S(=O)(O)CCS
inactive: [1] | [6] | [3] | [5]

CNS(=O)(=O)CCc1ccc2[nH]cc(C3CCN(C)CC3)c2c1
inactive: [1] | [2] | [6] | [3] | [4] | [5] | [7] | [8]

COc1cc2c(Nc3ccc(Br)cc3F)ncnc2cc1OCC1CCN(C)CC1
inactive: [6]
active: [1] 16.5 µM | [5] 16.6 µM

COc1cc2nc(N3CCCN(C)CC3)nc(NC3CCN(Cc4ccccc4)CC3)c2cc1OC
inactive: [7]
active: [1] 0.261 µM | [2] 0.657 µM | [3] 0.147 µM | [4] 18.5 µM | [5] 8.33 µM | [8] 21.2 µM

COC(=O)Nc1nc2ccc(Sc3ccccc3)cc2[nH]1
active: [1] 1.17 µM | [2] 2.08 µM | [4] 1.31 µM | [5] 5.9 µM
inactive: [3]

CO[C@@]12[C@H](COC(N)=O)C3=C(C(=O)C(C)=C(N)C3=O)N1C[C@@H]1N[C@@H]12
active: [1] 7.37 µM | [3] 9.27 µM | [5] 14.8 µM

O=NN(CCCl)C(=O)NC1CCCCC1
inactive: [1] | [2] | [6] | [3] | [4] | [5]

CCOC(=O)[C@H](CCc1ccccc1)N[C@H]1CS[C@H](c2cccs2)CN(CC(=O)O)C1=O
inactive: [1] | [2] | [6] | [3] | [5]

C[C@@H](CN1CC(=O)NC(=O)C1)N1CC(=O)NC(=O)C1
inactive: [1] | [2] | [6] | [3] | [4] | [5]

CCC(=O)O[C@]1(C(=O)CCl)[C@@H](C)C[C@H]2[C@@H]3CCC4=CC(=O)C=C[C@]4(C)[C@@]3(F)[C@@H](O)C[C@@]21C
inactive: [2] | [6] | [4] | [5]
active: [1] 26.1 µM | [3] 13.1 µM

CCc1c2c(nc3ccc(OC(=O)N4CCC(N5CCCCC5)CC4)cc13)-c1cc3c(c(=O)n1C2)COC(=O)[C@]3(O)CC
active: [1] 4.14 µM | [6] 16.5 µM | [3] 5.85 µM | [4] 2.61 µM

CC(C)(C#N)c1cc(Cn2cncn2)cc(C(C)(C)C#N)c1
inactive: [1] | [2] | [6] | [3] | [4] | [5]

COc1ccc(-c2ccc3cc(C(=O)O)ccc3c2)cc1C12CC3CC(CC(C3)C1)C2
inactive: [1] | [6] | [5] | Furin (Homo sapiens)

Nc1[nH]c(=O)ncc1F
inactive: [1] | [2] | [6] | [3] | [4] | [5]

CN1CCCC(n2nc(Cc3ccc(Cl)cc3)c3ccccc3c2=O)CC1 (stereo not drawn)
inactive: [3]
active: [1] 8.27 µM | [5] 20.9 µM

CC1CC2C3CCC4=CC(=O)C=C[C@]4(C)[C@@]3(F)[C@@H](O)C[C@]2(C)[C@@]1(O)C(=O)CO (stereo partly drawn)
inactive: [1] | [2] | [6] | [4] | [5] | [7] | [8]

CC(C)NCC(O)c1ccc(NS(C)(=O)=O)cc1 (stereo not drawn)
inactive: [1] | [2] | [6] | [4] | [5] | [7] | [8]

CCC(=O)O[C@]1(C(=O)SCF)[C@H](C)C[C@H]2[C@@H]3C[C@H](F)C4=CC(=O)C=C[C@]4(C)[C@@]3(F)[C@@H](O)C[C@@]21C
inactive: [1]
